Assay results: PubChem BioAssay (EPA / NIEHS)
Values joined by “and” are separate entries in the source; they are usually repeats but may differ in a detail not shown here. Equal entries are not always repeated. Results filed as inconclusive are left out. Active and inactive are the calls of the source. How the source made its calls, unless noted: active means hit-call score of the fitted dose curve at least 0.9, where 1 is the maximum; inactive means score below 0.9.

How the values were obtained:
[1] = CCTE_Harrill_HTTr_Viability_MCF7: CCTE's 6-hour Cell Viability Assessment for the High-Throughput Transcriptomics (HTTr) Platform, in MCF-7 cells cultured in DMEM + 10% fetal bovine serum, Harrill Lab (AID 2284010)
Procedure, shortened: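 Cells were dosed with chemicals in an eight-point dilution series, imaged 6 hours later for propidium iodide uptake, and the endpoint was analyzed by bidirectional fitting against DMSO as negative control.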

[2] = CCTE_Harrill_HTTr_Apoptosis_MCF7: CCTE's 6-hour Apoptosis Assessment for the High-Throughput Transcriptomics (HTTr) Platform, in MCF-7 cells cultured in DMEM + 10% fetal bovine serum, Harrill Lab (AID 2284011)
Procedure, shortened: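 High-content imaging of CellEvent Caspase 3/7 Green signal follows a six-hour exposure, with eight concentrations per chemical. MCF-7 cells grown in DMEM plus 10% fetal bovine serum; activity fitted in both directions against DMSO.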

[3] = CCTE_Shafer_MEA_dev_firing_rate_mean: CCTE's Neural Network Formation Assay for Mean Firing Rate, Shafer Lab (AID 2284031);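 further: AUC of well mean spike rate recorded on DIV 5 7 9 and 12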;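 on AC50: curve fitted for loss of firing so AC50 reflects decreased mean firing rate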
Procedure, shortened: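 Rat primary cortical neurons were seeded on multielectrode arrays and treated from plating through day 12, with redosing at each feed. Spontaneous spiking was recorded four times; mean firing rate AUC was fitted downward against DMSO.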

[4] = CCTE_Shafer_MEA_dev_per_burst_spike_percent: CCTE's Neural Network Formation Assay for Percent of Spikes in a Burst, Shafer Lab (AID 2284032);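 on AC50: fitted as a decrease in burst spike percentage below DMSO baseline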
Procedure, shortened: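 Rat primary cortical neurons on 16-electrode MEA wells, dosed from plating day 0 for 12 days with renewal on DIV 5 and 9; spikes-in-bursts percentage averaged over bursting electrodes, collapsed as AUC across days 5, 7, 9, 12; loss direction versus DMSO.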

[5] = target: Estrogen receptor (Homo sapiens) (UniProt P03372); assay: CCTE_Deisenroth_AIME_96WELL_LUC_Active: CCTE's 96-well Estrogen Receptor Transactivation Assay with AIME metabolic competence (ERTA luciferase; metabolism positive), Deisenroth Lab (AID 2284023; active means hit-call score of the fitted dose curve at least 0.9, where 1 is the maximum)
Sequence of Estrogen receptor (Homo sapiens) (P03372 whole entry, looked up): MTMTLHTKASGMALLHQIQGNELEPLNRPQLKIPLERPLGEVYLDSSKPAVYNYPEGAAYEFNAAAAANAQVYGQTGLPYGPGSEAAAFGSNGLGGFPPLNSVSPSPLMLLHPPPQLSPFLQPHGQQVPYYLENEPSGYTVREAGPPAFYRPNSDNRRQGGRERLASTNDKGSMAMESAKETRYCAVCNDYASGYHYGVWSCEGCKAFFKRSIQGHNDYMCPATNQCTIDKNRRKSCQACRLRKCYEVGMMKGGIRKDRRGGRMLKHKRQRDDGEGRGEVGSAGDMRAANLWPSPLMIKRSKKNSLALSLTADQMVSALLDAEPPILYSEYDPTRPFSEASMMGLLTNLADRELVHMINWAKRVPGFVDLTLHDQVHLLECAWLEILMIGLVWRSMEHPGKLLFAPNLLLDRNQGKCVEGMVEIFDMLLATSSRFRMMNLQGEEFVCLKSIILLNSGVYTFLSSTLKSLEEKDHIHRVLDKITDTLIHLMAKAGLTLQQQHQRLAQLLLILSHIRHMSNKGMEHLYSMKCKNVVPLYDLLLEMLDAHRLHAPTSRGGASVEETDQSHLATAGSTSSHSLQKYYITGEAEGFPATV
Procedure, shortened: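 Chemicals pre-incubated 2 h with alginate-immobilized phenobarbital/beta-naphthoflavone-induced male Sprague Dawley rat liver S9, then medium transferred to VM7Luc4E2 cells for 24 h luciferase read-out. 10-point series 0.002 - 200 uM; fitted relative to 17beta-estradiol.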

[6] = target: Estrogen receptor (Homo sapiens) (UniProt P03372); assay: CCTE_Deisenroth_AIME_96WELL_LUC_Inactive: CCTE's 96-well Estrogen Receptor Transactivation Assay without AIME metabolic competence (ERTA luciferase; metabolism negative), Deisenroth Lab (AID 2284025; active means hit-call score of the fitted dose curve at least 0.9, where 1 is the maximum)
Procedure, shortened: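 VM7Luc4E2 breast cells, luciferase read 24 h after dosing with medium pre-incubated 2 h on alginate-water lids (metabolism negative). 10-point series 0.002–200 uM, single technical replicate, n≥4; fit relative to 17beta-estradiol.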

[7] = CCTE_Deisenroth_AIME_96WELL_CTox_Active: Cytotoxicity Assessment (CTOX) in CCTE's 96-well Estrogen Receptor Transactivation Assay with AIME metabolic competence (metabolism positive), Deisenroth Lab (AID 2284028; active means hit-call score of the fitted dose curve at least 0.9, where 1 is the maximum)
Procedure, shortened: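 Chemicals (0.002–200 uM) were first incubated 2 h with alginate-immobilized phenobarbital/beta-naphthoflavone-induced male rat liver S9; conditioned medium then went onto VM7Luc4E2 cells for 24 h, with viability read by protease-substrate fluorescence, fitted bidirectionally.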

[8] = CCTE_Deisenroth_AIME_96WELL_CTox_Inactive: Cytotoxicity Assessment (CTOX) in CCTE's 96-well Estrogen Receptor Transactivation Assay without AIME metabolic competence (metabolism negative), Deisenroth Lab (AID 2284029; active means hit-call score of the fitted dose curve at least 0.9, where 1 is the maximum)
Procedure, shortened: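 Chemicals (0.002 - 200 uM, 10 points) incubated 2 h with alginate-water microspheres (no S9), then medium moved onto VM7Luc4E2 cells for 24 h. Viability by protease-substrate cleavage to fluorescent probe; bidirectional fitting.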

[9] = CCTE_Deisenroth_AIME_384WELL_CTox_Active: Cytotoxicity Assessment (CTOX) in CCTE's 384-well Estrogen Receptor Transactivation Assay with AIME metabolic competence (metabolism positive), Deisenroth Lab (AID 2284037; active means hit-call score of the fitted dose curve at least 0.9, where 1 is the maximum;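 further: activity means signal loss indicating cell death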)
Procedure, shortened: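 Cytotoxicity in VM7Luc4E2 breast cells, 24 hour, measured as protease-substrate fluorescence loss, after 2-hour metabolic conditioning with induced rat hepatic S9 in alginate microspheres. Concentrations 0.002 - 200 uM, 10 points, bidirectional fitting.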

[10] = target: Estrogen receptor (Homo sapiens) (UniProt P03372); assay: CCTE_Deisenroth_AIME_384WELL_LUC_Inactive: CCTE's 384-well Estrogen Receptor Transactivation Assay without AIME metabolic competence (ERTA luciferase; metabolism negative), Deisenroth Lab (AID 2284038; active means hit-call score of the fitted dose curve at least 0.9, where 1 is the maximum;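 further: VM7Luc4E2 breast cells given medium preincubated 2 h with S9-free microspheres; hits raise estrogen receptor luciferase signal so potencies reflect agonists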)
Procedure, shortened: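 Metabolism-negative mode: chemicals (10-point, 0.002–200 uM) held 2 h with alginate-water microspheres, then conditioned medium applied to VM7Luc4E2 cells for 24 h. Luciferase induction referenced to 17beta-estradiol.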

[11] = CCTE_Shafer_MEA_acute_burst_number: CCTE's Neural Acute Assay for Single-Electrode Bursts, Shafer Lab (AID 2284013)
Procedure, shortened: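 Spontaneous network activity of primary rat cortical neurons was recorded extracellularly on microelectrode arrays at 37 C, with 40-min periods before and during exposure to 0.03-40 uM compound on DIV 13 or 15.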

[12] = CCTE_Shafer_MEA_acute_per_burst_spike_number_mean: CCTE's Neural Acute Assay for Average Number of Spikes Per Burst, Shafer Lab (AID 2284015);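 further: hits are decreases in mean spikes per burst versus baseline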
Procedure, shortened: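 Read-out: percent change in mean spikes per burst, each well's post-exposure 40-min recording versus its own 40-min baseline. Rat cortical cultures, DIV 13 or 15, compounds 0.03-40 uM; DMSO is negative control, loss-of-signal fitting.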

[13] = CCTE_Shafer_MEA_acute_burst_percentage_mean: CCTE's Neural Acute Assay for Percentage of Spikes in a Burst, Shafer Lab (AID 2284017)
Procedure, shortened: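 Rat cortical cultures, DIV 13/15, 37 C. Spikes detected at 8x rms noise (300-5000 Hz band-pass). Burst spikes/total spikes averaged across electrodes per well; % change post- vs pre-treatment (40 min each), loss-of-signal fit vs DMSO.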

[14] = CCTE_Shafer_MEA_acute_burst_percentage_std: CCTE's Neural Acute Assay for Standard Deviation of Burst Percentage, Shafer Lab (AID 2284018);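 further: fitted in the negative direction so actives lower burst percentage SD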
Procedure, shortened: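 Value is percent change from baseline in the across-electrode SD of spikes-in-bursts percentage, wells with >/= 10 active electrodes. Acute 40-min exposure to 0.03-40 uM on DIV 13 or 15 rat cortical cultures, recorded at 37 C after 40-min baseline.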

[15] = CCTE_Shafer_MEA_acute_per_network_burst_spike_number_mean: CCTE's Neural Acute Assay for Average Number of Spikes in a Network Burst, Shafer Lab (AID 2284019);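 on AC50: curve fitted for loss of signal so actives reduce spikes per network burst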
Procedure, shortened: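 Read-out is mean spike count per network burst, taken as percent change between a 40-min pre-exposure and a 40-min post-exposure recording per well. Rat primary cortical neurons on MEAs at 37 C, DIV 13 or 15; compounds at 0.03-40 uM.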

[16] = CCTE_Shafer_MEA_acute_per_network_burst_spike_number_std: CCTE's Neural Acute Assay for Standard Deviation of Number of Spikes in a Network Burst, Shafer Lab (AID 2284020);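 further: fitted for decrease in spike-number SD versus DMSO so actives lower it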
Procedure, shortened: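 Spontaneous network activity of primary rat cortical neurons is recorded extracellularly before and after a 40-min compound exposure (0.03-40 uM) at 37 C. The endpoint is the well's percent change in burst spike-number SD.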

[17] = CCTE_Shafer_MEA_acute_per_network_burst_electrodes_number_mean: CCTE's Neural Acute Assay for Mean Number of Electrodes in a Network Burst, Shafer Lab (AID 2284021);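 further: curves fitted for decreases only so hits reduce electrodes per burst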
Procedure, shortened: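 Percent change from baseline was computed as mean electrode count per network burst, comparing 40 min recordings before and during compound (0.03-40 uM) exposure. Cultures were rat cortical neurons at DIV 13 or 15, recorded on MEAs at 37 C with an adaptive 8x rms threshold.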

[18] = CCTE_Shafer_MEA_acute_network_burst_percentage: CCTE's Neural Acute Assay for Percentage of Network Bursts, Shafer Lab (AID 2284022);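 further: curves fitted for loss so actives lower network burst percentage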
Procedure, shortened: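 Network burst percentage (spikes in network bursts divided by total spikes) recorded at 37 C over 40 min baseline and 40 min after compound, 0.03-40 uM, in rat cortical cultures at DIV 13 or 15. Analysed as percent change from baseline versus DMSO.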

[19] = CCTE_Shafer_MEA_acute_cross_correlation_HWHM: CCTE's Neural Acute Assay for Cross Correlation at Half Width at Half Maximum, Shafer Lab (AID 2284026);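 further: percent change per well from pre-dose baseline in spike cross-correlogram half width; hits are a decrease in cross-correlogram half width relative to DMSO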
Procedure, shortened: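 Per-well percent change in cross-correlogram half width at half maximum, derived from 40-min recordings before and after compound (0.03-40 uM) at 37 C. Cultures were rat cortical neurons, DIV 13 or 15, with adaptive spike detection at 8x rms.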

[20] = CCTE_Shafer_MEA_acute_synchrony_index: CCTE's Neural Acute Assay for Synchrony, Shafer Lab (AID 2284027);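 further: fitted for loss of signal so actives lower synchrony relative to DMSO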
Procedure, shortened: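 Readout is percent change in the unitless network synchrony index (0 low, 1 high) between a 40-min baseline and a 40-min recording in compound. Cultures were primary rat cortical neurons on MEAs, treated at 0.03-40 uM on DIV 13 or 15.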

Nc1ccn([C@@H]2O[C@H](CO)[C@@H](O)[C@@H]2O)c(=O)n1
outcome [1]: inactive | outcome [2]: inactive | AC50 [3]: 260 nM (active) and 3.02 µM (active) | AC50 [4]: 138 nM (active) and 298 nM (active)

O=C(Cl)C(F)(F)C(F)(F)C(F)(F)C(=O)Cl
outcome [3]: inactive | AC50 [4]: 15 µM (active)

CCN(CC)C(=S)SSC(=S)N(CC)CC
outcome [1]: inactive | outcome [2]: inactive | outcome [5]: inactive | outcome [6]: inactive | outcome [7]: inactive | outcome [8]: inactive | AC50 [3]: 98.7 nM (active) and 42.1 nM (active) | AC50 [4]: 143 nM (active) and 47.8 nM (active) | outcome [9]: inactive

CCn1nc(C)c2c1C(=O)NCC(c1ccc(O)cc1)=N2
outcome [1]: inactive | outcome [2]: inactive | outcome [10]: inactive

OC(Cn1cncn1)(Cn1cncn1)c1ccc(F)cc1F
outcome [1]: inactive | outcome [2]: inactive | outcome [3]: inactive | outcome [4]: inactive

C=CCc1cc(S(=O)(=O)c2ccc(O)c(CC=C)c2)ccc1O
outcome [1]: inactive | outcome [2]: inactive | outcome [11]: inactive | outcome [12]: inactive | outcome [13]: inactive | outcome [14]: inactive | outcome [15]: inactive | outcome [16]: inactive | outcome [17]: inactive | outcome [18]: inactive | outcome [19]: inactive | outcome [20]: inactive | AC50 [9]: 169 µM (active)

Cn1cc[nH]c1=S
outcome [1]: inactive | outcome [2]: inactive | outcome [3]: inactive | outcome [4]: inactive

CCCC(CCC)C(=O)O
outcome [1]: inactive | outcome [2]: inactive | outcome [3]: inactive | outcome [4]: inactive

c1ccc(C(O[C@@H]2CCCN(CCc3ccc4c(c3)OCO4)C2)c2ccccc2)cc1
outcome [1]: inactive | outcome [2]: inactive | outcome [11]: inactive | outcome [12]: inactive | outcome [13]: inactive | outcome [14]: inactive | AC50 [15]: 4.49 µM (active) | outcome [16]: inactive | outcome [17]: inactive | outcome [18]: inactive | outcome [19]: inactive | outcome [20]: inactive | outcome [9]: inactive | outcome [10]: inactive

NCC(F)(F)C(F)(F)C(F)(F)C(F)(F)F
outcome [3]: inactive | outcome [4]: inactive

OCc1ccccc1
outcome [1]: inactive | outcome [2]: inactive | outcome [11]: inactive | outcome [12]: inactive | outcome [13]: inactive | outcome [14]: inactive | outcome [15]: inactive | outcome [16]: inactive | outcome [17]: inactive | outcome [18]: inactive | outcome [19]: inactive | outcome [20]: inactive | outcome [9]: inactive | outcome [10]: inactive

OCC(CO)(CO)CO
outcome [10]: inactive

CCCCC(CC)C(=O)OCCOCCOCCOC(=O)C(CC)CCCC (stereo unspecified)
outcome [1]: inactive | outcome [2]: inactive | outcome [11]: inactive | outcome [12]: inactive | outcome [13]: inactive | outcome [14]: inactive | outcome [15]: inactive | outcome [16]: inactive | outcome [17]: inactive | outcome [18]: inactive | outcome [19]: inactive | outcome [20]: inactive | outcome [10]: inactive

CCOC(N)=O
outcome [1]: inactive | outcome [2]: inactive | outcome [9]: inactive | outcome [10]: inactive
